AHR activator – activators of human aryl hydrocarbon receptor | AID 2796 | hit rate 2.5% among 320,000 | AHR-responsive luciferase reporter cells, luminescence | P35869 | activation, % at 5 µM; in the data active means activation above about 47%
Target sequence (P35869 whole entry, looked up): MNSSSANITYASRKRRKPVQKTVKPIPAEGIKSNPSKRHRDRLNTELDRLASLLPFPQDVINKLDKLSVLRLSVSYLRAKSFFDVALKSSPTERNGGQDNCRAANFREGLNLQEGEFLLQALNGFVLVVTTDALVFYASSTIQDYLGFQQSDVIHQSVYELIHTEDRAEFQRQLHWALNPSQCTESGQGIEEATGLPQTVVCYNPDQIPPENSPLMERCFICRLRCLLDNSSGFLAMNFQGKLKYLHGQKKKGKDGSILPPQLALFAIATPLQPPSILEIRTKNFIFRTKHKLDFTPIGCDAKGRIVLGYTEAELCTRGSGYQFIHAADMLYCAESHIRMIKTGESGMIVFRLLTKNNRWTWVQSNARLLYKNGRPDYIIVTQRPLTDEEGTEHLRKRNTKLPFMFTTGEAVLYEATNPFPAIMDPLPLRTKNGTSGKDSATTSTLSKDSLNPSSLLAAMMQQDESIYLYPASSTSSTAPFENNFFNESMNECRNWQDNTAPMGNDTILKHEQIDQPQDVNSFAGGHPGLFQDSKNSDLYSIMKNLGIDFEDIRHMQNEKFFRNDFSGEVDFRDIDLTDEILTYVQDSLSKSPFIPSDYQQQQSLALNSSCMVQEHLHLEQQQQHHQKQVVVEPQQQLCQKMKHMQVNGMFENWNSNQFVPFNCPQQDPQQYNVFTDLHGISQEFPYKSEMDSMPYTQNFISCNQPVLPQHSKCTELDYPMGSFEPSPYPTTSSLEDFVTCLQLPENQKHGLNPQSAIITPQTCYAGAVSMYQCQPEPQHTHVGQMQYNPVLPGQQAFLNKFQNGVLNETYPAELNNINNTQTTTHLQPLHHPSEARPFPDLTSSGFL
DAX1 inh – inhibitors of human orphan nuclear receptor DAX1 (NR0B1). P51843. HEK293 Gal4-DAX1 luciferase reporter, luminescence. inhibition, % at 6.75 µM. hit rate 0.99% among 340,000. AID 504766;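 active means inhibition above the mean over all tested compounds plus 3 SD, cut at about 4.2% in these data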;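 further: inhibition shows as a rise in luminescence from relieved DAX1 repression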
HSP90 refold inh – blocks HSP90-mediated luciferase refolding in reticulocyte lysate; hit rate 0.91% among 290,000; inhibition, % at 5.6 µM; Rabbit reticulocyte lysate, luciferase refolding luminescence, 3 h;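 active means inhibition above the screen-wide mean plus 3 SD, computed separately per campaign, cut at about 16% in these data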;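 further: inhibitors lower the luminescence because luciferase stays unfolded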
GAA850 FXN act – activators of GAA850 frataxin (FXN) promoter; HEK293 lucGAA850 FXN promoter luciferase reporter, 24 h; percent of 10 µM SAHA response; activation, % at 6 µM; hit rate 0.56% among 360,000; AID 540364;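 active means activation above the average of all compounds screened plus 3 SD, cutoff fixed separately per campaign, cut at about 7.5% in these data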
HSF-1 act – increases HSF-1 driven luciferase reporter signal. NIH3T3-HGL HSF-1 luciferase reporter, MG132, 8 h; 100% = twice DMSO control signal. activation, % at 9 µM. hit rate 1.7% among 300,000;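 active means mean replicate activation of at least 50% with a set share of replicates each reaching 50%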
HSF1 inh – HSF1 inhibition; NIH3T3-HGL HSE-luciferase, MG132-induced, luminescence 8 h; active compounds read low; activity change, negative = inhibition, % at 7.5 µM (by protocol); hit rate 0.77% among 300,000;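 active means more than half of replicate wells show activity change below -50%, luminescence cut by over half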;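 further: luciferase reports HSF-1 transcriptional activity via heat shock element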
Each line names hits and unclear results; the compound was inactive in the other large screens. In the library only some 5.9% were active in any assay of this set; here they are far more common.

Oc1ccccc1C(Nc1nccs1)c1ccc2cccnc2c1O (stereo unspecified)	HSF1 inh -57
Fc1ccc(-c2csc(Nc3ccccn3)n2)c(F)c1	AHR activator 78
O=C(O)c1ccc(N/N=C/c2cccc(F)c2)cc1	none
COc1ccccc1/C=C/C(=O)Nc1nc(N)n(-c2ccccc2)n1	AHR activator 78
CSc1nnc(-c2ccccc2N=Cc2c(C)[nH]n(-c3ccc4ccccc4c3)c2=O)c(=O)[nH]1	none
CCCC(=O)Nc1ccc(S(=O)(=O)N2CCc3ccccc32)cc1	DAX1 inh 4.8 (no result: AHR activator, HSP90 refold inh, HSF-1 act, HSF1 inh)
O=C(C1CCCC1)N1CCCC(Nc2ccc(F)cc2)C1 (stereo unspecified)	none
Cc1cc(-c2csc(Nc3ccccn3)n2)ccc1F	AHR activator 65, HSF-1 act 80
COc1ccc2c(c1)C(C)(Cc1ccc(C(=O)c3ccccc3)cc1)C(=O)N2 (stereo unspecified)	none (no result: AHR activator, DAX1 inh, HSP90 refold inh, HSF-1 act, HSF1 inh)
Cc1cc(/C=C2/NC(=O)N(Cc3ccccc3F)C2=O)c(C)n1C(C)C	AHR activator 113.9
CC1CCN(C(=O)c2cc3ccccc3o2)CC1	none
O=C(CCS(=O)(=O)c1ccc(Br)cc1)NCc1cccs1	HSP90 refold inh 17
COc1ccccc1Cn1c(=S)[nH]c2cc(C(=O)N3CCN(c4ccccc4OC)CC3)ccc2c1=O	none
CC(C)OC(=O)c1cccnc1SCc1cc(=O)n2ccccc2n1	AHR activator 55
O=C1NC(=O)/C(=C\c2cn(Cc3ccccc3F)c3ccccc23)N1	none
CN1CCN(C(=O)c2ccc(CNS(=O)(=O)c3ccc(F)c(Cl)c3)cc2)CC1	none (no result: AHR activator)
O=C(COc1cc(Cl)ccc1Cl)N1CCNC1=O	none (no result: AHR activator, HSP90 refold inh, HSF-1 act, HSF1 inh)
COc1ccc(C)cc1NC(=O)n1ncc2cc(Cl)ccc21	AHR activator 56
OCC[C@@H]1C[C@H](O)[C@@H](O)[C@@]2(CCCc3ccccc3O2)O1	none
O=C(/C=C/c1ccco1)N1CCN(c2ccccc2)CC1	none
Cc1onc(-c2ccccc2)c1NC(=O)N(CCC#N)Cc1ccccc1	HSF-1 act 58 (no result: DAX1 inh)
Nc1nonc1C(=O)N/N=C/c1cc(Br)ccc1O	none (no result: DAX1 inh, GAA850 FXN act)
COC(=O)c1ccc(NC(=O)c2nc(S(=O)(=O)Cc3cccc(C)c3)ncc2Cl)cc1	HSF1 inh -86.0
O=C(CN1C(=O)COc2ccccc21)c1cccc(Cl)c1	none
O=C(NNS(=O)(=O)c1ccc(F)cc1)c1sccc1-n1cccc1	none
O=C(CSc1ccccc1F)Nc1ccc(N2CCOCC2)cc1	none (no result: HSP90 refold inh, HSF-1 act, HSF1 inh)
COc1ccc(/C=N/Nc2cc(N3CCOCC3)ncn2)c(OC)c1	none
CC(=O)N1CCN(c2ccccc2NC(=O)c2ccc(C#N)cc2F)CC1	AHR activator 71
O=C(Nc1c(O)c2ccccc2[nH]c1=O)c1ccco1	AHR activator 78.2
CCOC(=O)c1oc2ccccc2c1COC(=O)CNC(=O)c1cccc(C)c1	none
COc1cccc(-c2csc3nnc(SCC(=O)c4ccc(NC(C)=O)cc4)n23)c1	none (no result: HSF-1 act, HSF1 inh)
COc1ccc(CN2CCC[C@]3(N[C@H](c4ccc(C)cc4)[C@@H]4C(=O)N(Cc5ccccc5)C(=O)[C@@H]43)C2=O)cc1	none (no result: AHR activator, HSP90 refold inh, HSF-1 act, HSF1 inh)
CN=CC1=C(O)C(C(=O)OC)C(C)(C)CC1=O (stereo unspecified)	DAX1 inh 4.3
CC(C)NC(=O)CCc1nc2cccnc2n1-c1ccccc1	none
Cc1nn(-c2ccc(Br)cc2)c(=O)c2ccccc12	AHR activator 56.9
CCc1nc2ccc(C(=O)NCCCN3CCCC3=O)cn2c1N(CCC(C)C)CCN(C)C	none (no result: AHR activator, DAX1 inh, HSP90 refold inh, HSF-1 act, HSF1 inh)
O=C(Nc1ccc(OC(F)F)c(Cl)c1)c1ccccn1	DAX1 inh 5.2, HSF-1 act 70
CN(C)S(=O)(=O)c1ccc(-c2csnn2)s1	HSF1 inh -86.2
O=C(NCc1ccccc1Cl)c1cc2c(s1)CS(=O)(=O)C2	none
CCOC(=O)c1c(NC(=O)CNCCO)sc(C)c1C	none
COC(=O)c1[nH]c2cc(OC)c(OC)cc2c1NC(=O)c1cccc(OC)c1	AHR activator 62
CCCCNC(=O)C1CCCN1C(=O)Nc1cccc(OC)c1 (stereo unspecified)	HSF1 inh -52
COc1cccc(NC(=O)COC(=O)c2ccccc2F)c1	none
C/C(=N\NC=O)c1ccncc1	DAX1 inh 5.0
COc1ccc(/C=C/C(=O)NCCCc2ccccc2)cc1	HSF-1 act 62
COc1ccc(-c2[nH]ncc2N=Nc2ccccc2)cc1	none
Cc1cccc(N=Nc2c(O)[nH]c3ccc(Br)cc23)c1	none
CC(=O)C[C@@H](O)CC(=O)[C@@H]1OC(=O)CCCCC/C=C/Cc2ccccc21	none (no result: HSP90 refold inh, HSF-1 act, HSF1 inh)
O=C(NCCN1CCOCC1)c1cc2ccccc2o1	HSF-1 act 61.3
Cc1cccc(NC(=S)NC(=O)/C=C/c2ccccc2)n1	DAX1 inh 4.3
CCNC(=S)Nc1ccc(Oc2ccccc2)cc1	none
O=C(/C=C/c1ccccc1Cl)NCc1ccccc1	none
CCc1ccc(Nc2n[n+](-c3ccccc3)c(-c3ccc(OC)c(Br)c3)s2)cc1	none
COc1cccc(NC(=O)COC(=O)c2c(F)cccc2Cl)c1	DAX1 inh 4.4
COc1ccc2c(c1)C1=NN(/C(C)=C\C(C)=O)C(c3ccccc3)C1CC2 (stereo unspecified)	AHR activator 84
COc1ccc(-c2csc(Nc3ccccn3)n2)cc1OC	DAX1 inh 4.8
CC(=O)O[C@H]1CC[C@@]2(C)C(CCC3C2CC[C@]2(C)OC(=O)CCC32)C1 (stereo partly specified)	DAX1 inh 5.0
O=C(CSC1=NNC(c2ccccn2)S1)Nc1ccc(C(F)(F)F)cc1 (stereo unspecified)	AHR activator 53
CCN1CCN(C(=O)c2cc3cc(F)ccc3[nH]2)CC1	AHR activator 65
C#CCN(C[C@H]1[C@H](OC(=O)NCC2CCCCC2)[C@H](OC(=O)NCC2CCCCC2)C[C@H]2C(=O)N(c3ccccc3)C(=O)[C@@H]12)S(=O)(=O)c1ccc(C)cc1	none (no result: AHR activator, HSP90 refold inh, HSF-1 act, HSF1 inh)
COc1ccc2cc3c(N)nn(C(=O)c4ccccc4[N+](=O)[O-])c3nc2c1	HSF1 inh -53
O=C(Nc1cccc(Cl)c1)Nc1ccc2c(c1)OCO2	none
CCCN1/C(=C(\C#N)C2=NS(=O)(=O)c3ccccc32)N(C)c2ccccc21	none (no result: AHR activator, HSP90 refold inh, HSF-1 act, HSF1 inh)
COc1cc(C(=S)N2CCOCC2)cc(Br)c1OS(=O)(=O)c1ccccc1	none
COc1cc(/C=C2/NC(=O)N(Cc3ccccc3F)C2=O)ccc1O	HSF-1 act 107.4
Cc1ccc(NC(=O)c2cc3c(s2)CCCC3)cc1	DAX1 inh 6.6, HSF-1 act inconclusive
Cc1cccc(NC(=O)c2onc3c2CCCC3)n1	HSP90 refold inh 28
